Values quoted from earlier work in PMC11062922 (Nature Chemical Biology, 2023).

Experiments:
[1] = test system: JAK1(JH2domain-pseudokinase)
[2] = test system: JAK2(JH1domain-catalytic)
[3] = test system: RSK1(Kin.Dom.1-N-terminal)
[4] = test system: RSK3(Kin.Dom.1-N-terminal)
[5] = test system: TYK2(JH2domain-pseudokinase)

Measured: KINOMEScan

COc1cc(Nc2ncc3c(C)nc(-c4cc5ccccc5[nH]4)n3n2)cc(OC)c1OC [GW869516X]
active: AMPK-alpha1 89% | AMPK-alpha2 61% | BLK 60% | CIT 100% | CLK1 88% | CLK2 75% | CSNK2A1 96.4% | CSNK2A2 99.7% | DDR1 52% | DDR2 52% | DYRK1A 85% | DYRK1B 81% | EPHB1 58% | FLT3-autoinhibited 75% | FLT3 96.3% | GCN2(Kin.Dom.2,S808G) 88% | HIPK1 79% | INSRR 53% | [1] 98.5% | [2] 54% | KIT 72% | LCK 71% | MAP3K4 52% | MEK5 78% | MERTK 56% | MLK1 93.8% | MLK2 89% | MLK3 87% | NEK11 86% | NEK2 70% | NEK3 89% | NEK5 99% | NEK6 99.6% | NEK7 99.7% | NEK9 90% | PAK3 69% | PIP5K1C 89% | PIP5K2C 90.3% | PKAC-beta 51% | [3] 91.7% | [4] 66% | SLK 63% | SRC 90.1% | STK16 86% | SYK 53% | TBK1 58% | [5] 82% | ULK2 51% | WEE2 85%
